# Results: PubChem BioAssay (NCATS)
# Inconclusive results are not listed. A call without a number means that no potency is given here. Active and inactive are the calls of the source. Unless noted, the call rests on the fitted dose curve; in most records, active means well fitted curve in the direction sought with a large enough effect; inconclusive means small, poorly fitted or top-dose-only effect, or another doubt; inactive means no such curve, though single readings can be large; an effect the other way counts as inactive or inconclusive.
# Columns and labels:
# [1] = molecular target: ATP-dependent 6-phosphofructokinase (Trypanosoma brucei brucei) (UniProt O15648); test: qHTS Assay to Find Inhibitors of T. brucei phosphofructokinase: hit validation (AID 492961);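 further: luminescence reports ADP formed as PFK phosphorylates fructose-6-phosphate with ATP; series mostly up to about 51 µM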
# Chain of ATP-dependent 6-phosphofructokinase (Trypanosoma brucei brucei) (O15648 whole entry, looked up): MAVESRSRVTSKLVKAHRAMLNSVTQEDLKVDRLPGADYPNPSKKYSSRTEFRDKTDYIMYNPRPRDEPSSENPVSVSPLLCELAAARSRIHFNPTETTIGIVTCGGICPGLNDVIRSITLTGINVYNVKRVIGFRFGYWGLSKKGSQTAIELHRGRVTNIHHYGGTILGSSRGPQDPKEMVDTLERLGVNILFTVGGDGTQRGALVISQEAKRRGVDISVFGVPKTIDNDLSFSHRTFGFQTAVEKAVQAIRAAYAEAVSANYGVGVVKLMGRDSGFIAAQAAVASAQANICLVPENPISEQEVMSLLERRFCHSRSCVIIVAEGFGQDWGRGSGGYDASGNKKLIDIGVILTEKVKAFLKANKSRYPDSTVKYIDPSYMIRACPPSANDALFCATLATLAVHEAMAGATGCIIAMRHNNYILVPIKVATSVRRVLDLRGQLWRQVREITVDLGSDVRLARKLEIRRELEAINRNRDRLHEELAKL
# Procedure, shortened: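 Percent activity derived from corrected luminescence, normalized between 0x and 1x enzyme controls, then fitted to concentration-response curves. Conditions: 1.25 nM PFK, 0.1 mM ATP, 0.5 mM F6P, 45 min RT.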
# [2] = molecular target: Ubiquitin carboxyl-terminal hydrolase 1 (Homo sapiens) (UniProt O94782); test: Inhibitors of USP1/UAF1: Pilot qHTS (AID 504865);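 further: rhodamine fluorescence freed from ubiquitin-rhodamine substrate followed over time; top concentration of the series differs between compounds; nearly all actives have a fitted effect of over 35% in size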
# Chain of Ubiquitin carboxyl-terminal hydrolase 1 (Homo sapiens) (O94782 whole entry, looked up): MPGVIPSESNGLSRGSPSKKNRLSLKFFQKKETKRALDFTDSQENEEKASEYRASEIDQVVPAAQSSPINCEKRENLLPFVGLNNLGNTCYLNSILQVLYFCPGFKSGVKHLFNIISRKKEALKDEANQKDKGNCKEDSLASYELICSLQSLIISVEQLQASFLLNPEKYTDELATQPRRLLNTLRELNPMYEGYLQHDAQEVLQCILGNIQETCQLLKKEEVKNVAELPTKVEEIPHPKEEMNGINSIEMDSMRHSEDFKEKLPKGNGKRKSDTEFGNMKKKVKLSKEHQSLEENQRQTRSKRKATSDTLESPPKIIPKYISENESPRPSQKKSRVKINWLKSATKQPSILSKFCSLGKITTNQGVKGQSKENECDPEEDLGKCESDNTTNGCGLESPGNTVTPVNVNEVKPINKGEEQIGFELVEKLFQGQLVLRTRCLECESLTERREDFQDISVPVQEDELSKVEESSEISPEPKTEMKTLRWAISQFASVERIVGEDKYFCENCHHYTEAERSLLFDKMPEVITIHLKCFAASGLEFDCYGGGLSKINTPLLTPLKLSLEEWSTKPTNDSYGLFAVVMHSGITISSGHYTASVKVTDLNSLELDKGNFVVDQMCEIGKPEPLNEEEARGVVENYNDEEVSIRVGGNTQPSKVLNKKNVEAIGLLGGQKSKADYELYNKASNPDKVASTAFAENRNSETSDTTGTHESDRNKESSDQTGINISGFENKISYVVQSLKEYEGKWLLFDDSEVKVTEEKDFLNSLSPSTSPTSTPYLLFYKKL
# Procedure, shortened: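 Enzyme-free wells gave the negative control, while test wells held 1nM USP1/UAF1 preincubated with compound for 15 min at room temperature. Ub-Rho at 150nM final started the reaction, and fluorescence at 480/540 nm was recorded kinetically.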
# [3] = Validation screen for small molecules that induce genotoxicity in human embryonic kidney (HEK293T) cells expressing luciferase-tagged ELG1 (AID 493106)
# Procedure, shortened: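 Cells were dispensed at 2,000 per well, then 23 nL compound or DMSO was pinned in. After 16 hr at 37 °C and 5% CO2, ONE-Glo reagent was added. Luciferase activity was measured following 30 min at room temperature.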
# [4] = molecular target: ATPase family AAA domain-containing protein 5 (Homo sapiens) (UniProt Q96QE3); test: Validation screen for small molecules that inhibit ELG1-dependent DNA repair in human embryonic kidney (HEK293T) cells expressing luciferase-tagged ELG1 (AID 493107);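 further: cells co-treated with the DNA-damaging agent 5-fluorouridine alongside compound; series mostly up to about 46 µM; inhibitors lower the ELG1-luciferase luminescence signal; nearly all actives have a fitted effect of over 70% in size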
# Chain of ATPase family AAA domain-containing protein 5 (Homo sapiens) (Q96QE3 whole entry, looked up, the tested form may be a part): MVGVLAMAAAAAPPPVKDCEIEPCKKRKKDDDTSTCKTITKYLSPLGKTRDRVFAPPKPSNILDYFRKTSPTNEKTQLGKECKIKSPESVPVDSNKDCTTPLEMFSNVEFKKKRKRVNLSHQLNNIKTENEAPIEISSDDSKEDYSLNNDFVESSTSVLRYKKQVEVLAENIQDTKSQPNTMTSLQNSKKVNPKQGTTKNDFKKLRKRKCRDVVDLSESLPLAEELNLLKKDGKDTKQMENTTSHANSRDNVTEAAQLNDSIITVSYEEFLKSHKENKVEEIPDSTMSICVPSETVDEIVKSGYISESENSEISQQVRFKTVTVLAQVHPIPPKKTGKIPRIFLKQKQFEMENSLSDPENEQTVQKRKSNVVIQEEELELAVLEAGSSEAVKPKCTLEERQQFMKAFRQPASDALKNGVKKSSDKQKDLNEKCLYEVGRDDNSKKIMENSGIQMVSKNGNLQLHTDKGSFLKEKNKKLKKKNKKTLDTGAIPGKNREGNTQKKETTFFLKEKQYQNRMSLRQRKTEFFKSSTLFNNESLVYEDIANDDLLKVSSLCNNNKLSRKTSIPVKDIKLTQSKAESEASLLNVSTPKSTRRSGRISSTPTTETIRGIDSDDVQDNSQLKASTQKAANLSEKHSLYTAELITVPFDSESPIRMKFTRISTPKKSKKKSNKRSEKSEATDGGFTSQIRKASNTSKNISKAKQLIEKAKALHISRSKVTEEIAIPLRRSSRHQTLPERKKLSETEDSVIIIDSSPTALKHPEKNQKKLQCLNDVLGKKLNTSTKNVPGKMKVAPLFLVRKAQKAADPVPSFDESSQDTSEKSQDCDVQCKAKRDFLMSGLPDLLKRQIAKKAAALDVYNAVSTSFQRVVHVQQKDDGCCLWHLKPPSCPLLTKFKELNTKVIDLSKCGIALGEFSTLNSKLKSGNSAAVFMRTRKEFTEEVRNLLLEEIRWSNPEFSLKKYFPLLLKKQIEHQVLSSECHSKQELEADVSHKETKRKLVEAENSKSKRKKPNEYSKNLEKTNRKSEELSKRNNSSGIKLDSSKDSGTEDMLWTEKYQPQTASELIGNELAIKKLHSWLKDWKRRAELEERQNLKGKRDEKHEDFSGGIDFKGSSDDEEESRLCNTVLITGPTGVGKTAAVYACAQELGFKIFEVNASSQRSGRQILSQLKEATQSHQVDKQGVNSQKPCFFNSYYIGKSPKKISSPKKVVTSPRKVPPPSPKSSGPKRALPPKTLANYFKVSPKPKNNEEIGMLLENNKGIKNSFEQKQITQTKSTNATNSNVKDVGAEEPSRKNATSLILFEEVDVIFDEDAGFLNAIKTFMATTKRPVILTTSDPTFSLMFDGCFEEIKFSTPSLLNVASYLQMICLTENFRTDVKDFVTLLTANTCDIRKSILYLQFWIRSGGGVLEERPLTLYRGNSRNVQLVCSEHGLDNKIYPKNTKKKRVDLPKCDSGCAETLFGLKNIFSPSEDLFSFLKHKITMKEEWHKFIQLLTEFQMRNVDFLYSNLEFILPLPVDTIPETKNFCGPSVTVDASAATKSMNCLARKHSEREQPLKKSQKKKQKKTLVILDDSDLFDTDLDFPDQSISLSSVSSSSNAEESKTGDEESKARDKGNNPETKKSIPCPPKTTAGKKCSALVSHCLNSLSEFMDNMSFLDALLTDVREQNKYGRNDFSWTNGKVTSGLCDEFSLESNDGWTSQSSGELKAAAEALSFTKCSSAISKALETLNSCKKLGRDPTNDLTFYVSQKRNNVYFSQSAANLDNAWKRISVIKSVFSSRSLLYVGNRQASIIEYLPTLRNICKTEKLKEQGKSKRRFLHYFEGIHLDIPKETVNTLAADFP
# Procedure, shortened: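 Cells are dispensed in 1536-well format, then 5-fluorouridine and compound are pinned in. After a 16 hr incubation at 37 °C and 5% CO2, ONE-Glo is added and luciferase measured on a CCD imager.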
# [5] = molecular target: Thyrotropin-releasing hormone receptor (Homo sapiens) (UniProt P34981); test: qHTS for Small Molecule Agonists and Allosteric Enhancers of Human TRH Receptor: Validation Screen for Agonists (AID 493127;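 active means calcium activation more than 3 SD above the typical response in the agonist read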;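 further: intracellular calcium rise by fluo-8 fluorescence before TRH EC20 addition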); details: TRH receptor agonist cell assay; at 2 µM; stronger effect = higher value
# Chain of Thyrotropin-releasing hormone receptor (Homo sapiens) (P34981 whole entry, looked up): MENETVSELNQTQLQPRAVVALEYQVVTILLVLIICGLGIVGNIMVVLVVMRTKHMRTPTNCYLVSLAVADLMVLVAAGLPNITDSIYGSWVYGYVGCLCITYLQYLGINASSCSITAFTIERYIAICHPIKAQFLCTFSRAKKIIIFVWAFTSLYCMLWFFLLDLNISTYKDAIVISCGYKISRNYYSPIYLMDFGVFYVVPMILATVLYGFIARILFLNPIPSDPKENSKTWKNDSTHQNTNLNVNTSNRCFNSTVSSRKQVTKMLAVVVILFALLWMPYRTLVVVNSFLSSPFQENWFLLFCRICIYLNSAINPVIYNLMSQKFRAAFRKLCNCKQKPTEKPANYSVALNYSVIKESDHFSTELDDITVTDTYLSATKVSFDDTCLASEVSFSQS
# Procedure, shortened: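 Compounds are added by online pintool to dye-loaded TRHR cells while fluorescence is recorded every second. A rise in calcium signal during the agonist read marks activation; a later 10 nM TRH addition (EC20) serves the separate enhancer mode.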
# [6] = Nrf2 qHTS screen for inhibitors: Validation (AID 493153; active means well fitted inhibition curve with a large enough effect in the main read-out, with a control signal flat, not every such curve was filed as active); details: Potency: luciferase luminescence; viability change: measured here: cytotoxicity max response
# Procedure, shortened: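 A549 ARE_Fluc, 5% FBS OPTI-MEM; cpd titration, 18-24 h, 37°C/5% CO2. Read 1: CellTiter-Fluor (Ex 405/Em 525), cytotox. Read 2: luciferase lum, Nrf2 activity.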
# [7] = qHTS for Inhibitors of Cell Surface uPA Generation: Validation Assay (AID 493164);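 further: RAW 264.7 macrophage cells exposed to compound for 18 h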
# Procedure, shortened: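 ATP-Lite luminescence read-out: ATP remains high when uPA activity-dependent LF translocation into the cytoplasm is blocked. RAW 264.7 cells, 18 h compound exposure at 37 C; 7-point titration, 2.45 nM to 38.3 uM final.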
# [8] = Validation screen for small molecules that induce DNA re-replication in SW480 colon adenocarcinoma cells (AID 504364)
# Procedure, shortened: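 Image-based qHTS: compounds were incubated with SW480 cells for 48 hr, nuclei stained with Hoechst, and per-nucleus fluorescence intensity scanned to flag cells with excess DNA content.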
# [9] = molecular target: Peptidyl-prolyl cis-trans isomerase NIMA-interacting 1 (Homo sapiens) (UniProt Q13526); test: qHTS Validation Assay to Find Inhibitors of Pin1 (AID 504536; active means well fitted inhibition curve with a large enough effect in the polarisation, with a control signal flat, not every such curve was filed as active; the % refers to the polarisation)
# Chain of Peptidyl-prolyl cis-trans isomerase NIMA-interacting 1 (Homo sapiens) (Q13526 whole entry, looked up): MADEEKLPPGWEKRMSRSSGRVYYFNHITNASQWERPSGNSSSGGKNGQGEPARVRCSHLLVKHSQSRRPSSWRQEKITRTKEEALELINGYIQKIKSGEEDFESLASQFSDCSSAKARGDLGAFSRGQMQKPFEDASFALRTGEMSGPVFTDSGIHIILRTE
# Procedure, shortened: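 Fluorescence polarization competition: compounds (titration) displace HiFluor-488-labeled Pin1-1b peptide from Pin1 (0.3 uM final) in pH 7.5 HEPES buffer with DTT, 10 min at room temperature; %Activity normalized to no-enzyme wells, curves fitted.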
# [10] = molecular target: phosphoglycerate mutase (Leishmania major) (UniProt Q4Q090); test: qHTS Validation Assay to Find Inhibitors of Phosphoglycerate Mutase (AID 504548); details: Potency: inhibition qHTS; further: series mostly up to about 58 µM
# Procedure, shortened: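 Lm PGAM at 1.25 nM final with substrate in 100 mM TEA pH 7.6, 5 mM MgCl2, 0.01% Tween-20; 45 min at room temperature. Kinase-GloPlus added, 10 min, end-point luminescence read.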
# [11] = qHTS for Inhibitors of ATXN expression: Validation (AID 588378); further: series mostly up to about 57 µM; nearly all actives have a fitted effect of over 75% in size
# Procedure, shortened: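 After a 2 h attachment and 24 h compound incubation, HEK293-ATXN2-FFLuc wells are read for fluorescence at 405 nm excitation/525 nm emission as a viability measure, then for Bright-Glo luminescence reflecting ATXN2 expression.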
# [12] = molecular target: DNA dC->dU-editing enzyme APOBEC-3G (Homo sapiens) (UniProt Q9HC16); test: qHTS for inhibitors of Vif-A3G interactions: Validation (AID 588379)
# Chain of DNA dC->dU-editing enzyme APOBEC-3G (Homo sapiens) (Q9HC16 whole entry, looked up): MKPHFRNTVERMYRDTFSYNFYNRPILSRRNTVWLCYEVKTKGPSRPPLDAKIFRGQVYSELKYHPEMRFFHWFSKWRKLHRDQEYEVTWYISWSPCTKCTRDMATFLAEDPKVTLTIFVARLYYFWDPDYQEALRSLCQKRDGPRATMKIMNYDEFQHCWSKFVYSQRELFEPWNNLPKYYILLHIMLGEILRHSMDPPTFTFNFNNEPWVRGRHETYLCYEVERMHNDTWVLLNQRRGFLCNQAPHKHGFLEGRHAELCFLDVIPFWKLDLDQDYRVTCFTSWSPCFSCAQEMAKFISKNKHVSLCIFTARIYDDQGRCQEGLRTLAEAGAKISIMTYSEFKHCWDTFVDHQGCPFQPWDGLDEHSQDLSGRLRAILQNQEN
# Procedure, shortened: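 Yellow fluorescence (Ex 488, Em 500-530) of Vif-coexpressing HeLa A3G-eYFP cells, scanned by Acumen cytometer, reports blocked A3G degradation. Cells plated at 700/well overnight at 37 deg C before compound addition, then a further overnight compound incubation at 37 deg C.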
# [13] = molecular target: Estrogen receptor (Homo sapiens) (UniProt P03372); test: qHTS assay for small molecule agonists of estrogen receptor alpha signaling (AID 588514; calls by dose curve; further: nearly all actives have a fitted effect of over 70% in size)
# Chain of Estrogen receptor (Homo sapiens) (P03372 whole entry, looked up): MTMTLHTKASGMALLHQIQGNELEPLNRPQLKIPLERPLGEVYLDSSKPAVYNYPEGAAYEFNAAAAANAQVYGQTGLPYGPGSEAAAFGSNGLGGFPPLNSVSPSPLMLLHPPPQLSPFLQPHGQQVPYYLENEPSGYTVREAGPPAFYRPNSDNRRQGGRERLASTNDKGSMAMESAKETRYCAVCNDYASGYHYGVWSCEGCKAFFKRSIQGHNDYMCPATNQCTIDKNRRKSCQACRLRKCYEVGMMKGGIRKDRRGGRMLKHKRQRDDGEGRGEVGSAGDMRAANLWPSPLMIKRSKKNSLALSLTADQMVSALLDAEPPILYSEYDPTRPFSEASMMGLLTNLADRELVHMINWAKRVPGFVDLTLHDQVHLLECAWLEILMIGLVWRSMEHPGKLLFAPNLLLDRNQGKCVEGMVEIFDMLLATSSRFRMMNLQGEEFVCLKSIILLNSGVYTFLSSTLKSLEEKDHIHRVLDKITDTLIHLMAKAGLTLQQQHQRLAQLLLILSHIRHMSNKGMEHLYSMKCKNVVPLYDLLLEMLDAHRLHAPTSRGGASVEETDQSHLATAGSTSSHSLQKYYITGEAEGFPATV
# Procedure, shortened: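 Efficacy is expressed against 20 nM 17-beta-estradiol (100%) and DMSO basal (0%); EC50 from Hill equation. Assay: beta-lactamase reporter in ER-alpha-UAS-bla HEK 293 cells, 18 h compound incubation, CCF4 detection.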
structure (smiles),measurement,setting,value
CC1(C)CCC(C)(C)c2cc(NC(=O)c3ccc(C(=O)O)cc3)ccc21,outcome,[1],inactive
Cc1cc(=O)oc2cc(O)ccc12,outcome,[1],inactive
O=C(O)CCNC(=O)c1ccc(N=Nc2ccc(O)c(C(=O)O)c2)cc1,outcome,[1],inactive
C[C@H](Cn1cnc2c(N)ncnc21)OCP(=O)(O)O,outcome,[1],inactive
same,Potency,[2],inactive
CC[C@]1(O)C[C@H]2CN(CCc3c([nH]c4ccccc34)[C@@](C(=O)OC)(c3cc4c(cc3OC)N(C=O)[C@H]3[C@@](O)(C(=O)OC)[C@H](OC(C)=O)[C@]5(CC)C=CCN6CC[C@]43[C@@H]65)C2)C1,outcome,[1],inactive
same,Potency,[2],inactive
Cc1ncc([N+](=O)[O-])n1CC(C)O (centres undefined),outcome,[1],inactive
CC(C)(S)[C@@H](N)C(=O)O,outcome,[1],inactive
CC(S)C(=O)NCC(=O)O (centres undefined),outcome,[1],inactive
same,Potency,[2],inactive
O=C(OC1C[C@H]2CC[C@@H](C1)[N+]21CCCC1)C(O)(c1ccccc1)c1ccccc1 (some centres undefined),outcome,[1],inactive
same,Potency,[2],inactive
Cc1cc2c(s1)Nc1ccccc1N=C2N1CCN(C)CC1,outcome,[1],inactive
CCOc1cc(CC(=O)N[C@@H](CC(C)C)c2ccccc2N2CCCCC2)ccc1C(=O)O,outcome,[1],inactive
same,Potency,[2],inactive
O=c1oc2cc(O)ccc2s1,outcome,[1],inactive
same,Potency,[2],inactive
Nc1cc(C(Cl)=C(Cl)Cl)c(S(N)(=O)=O)cc1S(N)(=O)=O,outcome,[1],inactive
CNC[C@H](O)c1ccc(O)c(O)c1,outcome,[1],inactive
same,Potency,[3],inactive
same,outcome,[4],inactive
same,activation,[5],0.875% (inactive)
same,Potency,[6],inactive
same,viability change,[6],3.45%
same,outcome,[7],inactive
same,Potency,[8],inactive
same,outcome,[9],inactive
same,Potency,[10],inactive
same,Potency,[2],inactive
same,Potency,[11],inactive
same,outcome,[12],inactive
same,outcome,[13],inactive
CC1=C(C)C(=O)C(C(CCCCCC(=O)O)c2ccccc2)=C(C)C1=O (centres undefined),outcome,[1],inactive
Cn1c(NCCN(CCO)CCCc2ccc([N+](=O)[O-])cc2)cc(=O)n(C)c1=O,outcome,[1],inactive
C[Se]CCC(N)C(=O)O (centres undefined),outcome,[1],inactive
same,Potency,[2],inactive
Clc1ccc(C(Cn2ccnc2)OCc2ccsc2Cl)c(Cl)c1 (centres undefined),outcome,[1],inactive
COCCCOc1ccnc(CS(=O)c2nc3ccccc3[nH]2)c1C (centres undefined),outcome,[1],inactive
Cc1cccc(C)c1OCC(=O)N[C@@H](Cc1ccccc1)[C@@H](O)C[C@H](Cc1ccccc1)NC(=O)[C@H](C(C)C)N1CCCNC1=O,outcome,[1],inactive
C=C(c1ccc(C(=O)O)cc1)c1cc2c(cc1C)C(C)(C)CCC2(C)C,outcome,[1],inactive
CC(C)c1ccc2oc3nc(N)c(C(=O)O)cc3c(=O)c2c1,outcome,[1],inactive
CCOC(=O)c1c(C)n(C)c2ccc(O)cc12,outcome,[1],inactive
same,Potency,[2],inactive
CC(C)[C@H](N)C(=O)OCCOCn1cnc2c(=O)[nH]c(N)nc21,outcome,[1],inactive
N=C(N)c1ccc2cc(OC(=O)c3ccc(N=C(N)N)cc3)ccc2c1,outcome,[1],inactive
same,Potency,[2],inactive
O=C(NC(Cc1cc(=O)[nH]c2ccccc12)C(=O)O)c1ccc(Cl)cc1 (centres undefined),outcome,[1],inactive
COC1=C(OC)C(=O)C(CCCCCCCCCCO)=C(C)C1=O,outcome,[1],inactive
